Inconclusive results are not listed. Values without a mark were called inactive. The source made the active and inactive calls. Calls follow the shape of the dose curve; as a rule, active = well fitted cell-killing curve with a large enough effect; inconclusive = small, poorly fitted or top-dose-only effect, or effect the other way; inactive = no such curve, though single readings can be large or run the other way.
Potency is read from the fitted curve at half-maximal effect.

This assay in a line: Quantitative High-Throughput drug screen in 47 multiple myeloma cell lines against the NCATS MIPE library collection: JIM1_ECACC cell viability assay (AID 1918964). The note with it: JIM1 myeloma viability, CellTiter-Glo ATP luminescence, 48 h; series mostly up to 45.8 µM; viability (% of DMSO): at the top concentration. The text has this:
PI: Beverly A. Mock Ph.D.
Laboratory of Cancer Biology and Genetics,
Center for Cancer Research, National Cancer Institute,
National Institute of Health, Bethesda, Maryland
Drug resistance and disease progression are common in multiple myeloma (MM) patients, underscoring the need for new therapeutic combinations. […] We hypothesized that effective combinations would reduce MYC expression and enhance p16 activity. […] These preclinical data identify potentially useful drug combinations for evaluation in drug-resistant MM and reveal potential mechanisms of combined drug sensitivity.
Described herein is the primary MIPE qHTS used to cherrypick compounds. Validated compounds were then further tested for potential synergistic activiy.
[1] Peat TJ, Gaikwad SM, Dubois W, Gyabaah-Kessie N, Zhang S, Gorjifard S, Phyo Z, Andres M, Hughitt VK, Simpson RM, Miller MA, Girvin AT, Taylor A, Williams D, D'Antonio N, Zhang Y, Rajagopalan A, Flietner E, Wilson K, Zhang X, Shinn P, Klumpp-Thomas C, McKnight C, Itkin Z, Chen L, Kazandijian D, Zhang J, Michalowski AM, Simmons JK, Keats J, Thomas CJ, Mock BA. Drug combinations identified by high-throughput screening promote cell cycle transition and upregulate Smad pathways in myeloma. Cancer Lett. 2023 Aug 1;568:216284. doi: 10.1016/j.canlet.2023.216284. Epub 2023 Jun 24. PMID: 37356470; PMCID: PMC10408729.
SEQUENCE No. (e.g., 1, 2, 3, etc.); […] (e.g., Cells, Incubation, Reagent, etc.); VALUE and DESCRIPTION.
1; Cells; 5 uL; white, solid bottom 1536-well Greiner assay plate.
2; Compounds; 23 nL; Kalypsis pin tool (Wako USA) equipped with a 1536-well pin head to transfer to the assay plates.
3; Incubation; 48 hours; 37C incubation.
4; Reagent;5uL; CellTiter Glo (Promega).
5; Detector; 425V; Luminescence; Viewlux PerkinElmer.
NOTES (numbers refer to Sequence numbers above)
1. The cell-based screening methods employed in this study were like those previously published. Briefly, the corresponding myeloma cell lines were screened in 1,536-well plates with 500 cells, 5-uL per well for inhibition of cell viability (assessed by measuring ATP levels with CellTiterGlo).
2. NCATS MIPE 4.0 library of approved and investigational drugs were added using the Kalypsis pin tool. Wells treated with DMSO only for 100% viability and media only wells for 0% viability were used as controls.
3. The assay plates were covered and incubated for 48 hours in a 37C, 5% CO2 incubator with controlled humidity.
4. After 48 hours, CellTilter-GloTM luminescent substrate mix (Promega) reagent was added to the assay plate and plates we incubated for 5 min at room temperature.
5. Signal was measured as median relative luminescence units on a ViewLux (PerkinElmer) multiplate reader.
[1] Heske CM, Davis MI, Baumgart JT, Wilson K, Gormally MV, Chen L, Zhang X, Ceribelli M, Duveau DY, Guha R, Ferrer M, Arnaldez FI, Ji J, Tran HL, Zhang Y, Mendoza A, Helman LJ, Thomas CJ. Matrix Screen Identifies Synergistic Combination of PARP Inhibitors and Nicotinamide Phosphoribosyltransferase (NAMPT) Inhibitors in Ewing Sarcoma. Clin Cancer Res. 2017 Dec 1;23(23):7301-7311. doi: 10.1158/1078-0432.CCR-17-1121. Epub 2017 Sep 12. PMID: 28899971; PMCID: PMC6636827.
For orientation: ATP-based viability assays read luminescence as a measure of living cells.
With `COc1cc2nc(-c3cc(F)ccc3O)nc(N[C@@H]3CNC[C@@H]3C(C)(C)O)c2cc1OC`, the Potency is 1.87 µM (active).

In the case of `CC(C)CNc1ccnc(NCc2csc(-c3ccccc3)n2)n1`, the Potency is 11.8 µM (active).

Take `CCOc1ccccc1N=Nc1c(C)[nH]n(-c2nc(-c3ccccc3)cs2)c1=O`: the Potency is 1.66 µM (active).

Take `Cc1ccccc1-n1c(Cn2nc(-c3cccc(O)c3)c3c(N)ncnc32)nc2cccc(C)c2c1=O`: the Potency was 1.18 µM (active).

Consider `CN1CCC(COc2cnc(-c3cccc(Cn4nc(-c5cccc(C#N)c5)ccc4=O)c3)nc2)CC1`, for which the “viability (% of DMSO)” value was 108%.

Consider `CC[C@H](CC#N)OC(=O)N[C@@H](C)c1cccc(NC(=O)Nc2ccc(-c3cnco3)c(OC)c2)c1`, for which the Potency is 13.2 µM (active).

Turning to `Cc1ccc(NC(=O)Nc2cc(C(F)(F)F)ccc2F)cc1Nc1ccc2c(c1)NC(=O)C2=Cc1ccc[nH]1`, the Potency is 4.18 µM (active).

As for `Cc1nc2c([nH]1)CCN(C(=O)c1ccc(NC(=O)c3ccccc3-c3ccccc3)cc1)c1ccccc1-2`, the “viability (% of DMSO)” value was 82.1%.

Take `CC(C)CN(C[C@@H](O)[C@H](Cc1ccccc1)NC(=O)O[C@H]1CO[C@H]2OCC[C@H]21)S(=O)(=O)c1ccc(N)cc1`: the “viability (% of DMSO)” value is 80.2%.

For the compound `Cn1c(=O)c(-c2c(Cl)cccc2Cl)cc2cnc(Nc3cccc(C(=O)O)c3)nc21`, the Potency was 0.0264 µM (active).

`CN1[C@H]2CC[C@H]1CC(OC(=O)c1c[nH]c3ccccc13)C2` (stereo not given in full): the “viability (% of DMSO)” value is 123%.

For `CCCCC[C@H](O)C=C[C@H]1[C@H](O)CC(=O)[C@H]1CCCCCCC(=O)O`, the “viability (% of DMSO)” value is 114%.

Regarding `CC(=O)NCCC(=O)N[C@@H](CCC(N)=O)C(=O)N[C@@H](CO)C(=O)N[C@@H](CCC(N)=O)C(=O)N[C@@H](CCC(N)=O)C(=O)N[C@H](C(=O)N[C@@H](Cc1ccccc1)C(=O)N[C@]1(C)CCCCCCC=CCCC[C@@](C)(C(=O)N[C@@H](CCC(N)=O)C(=O)N[C@@H](CC(N)=O)C(N)=O)NC(=O)[C@H](CC(C)C)NC(=O)[C@H](CC(C)C)NC(=O)[C@@H](CCCNC(=N)N)NC(=O)[C@H](Cc2c[nH]c3ccccc23)NC(=O)[C@H](CC(C)C)NC(=O)[C@H](CC(N)=O)NC1=O)[C@H](C)O`, the Potency was 7.43 µM (active).

Consider `O=C(CO)N1CCC(c2[nH]nc(-c3ccc(Cl)cc3)c2-c2ccncn2)CC1`, for which the “viability (% of DMSO)” value is 97.8%.

As for `O=C(Nc1cccc(C(F)(F)F)c1)Nc1cc(S(=O)(=O)NC2CC2)ccc1-c1ccsc1`, the “viability (% of DMSO)” value was 104%.

For the compound `NC(=O)c1ccc(N(C(N)=O)c2c(F)cccc2F)nc1-c1ccc(F)cc1F`, the “viability (% of DMSO)” value was 94%.

As to `COc1cc(F)c(C(C)C)cc1-c1ccc(C(F)(F)F)cc1CN1C(=O)O[C@H](c2cc(C(F)(F)F)cc(C(F)(F)F)c2)[C@@H]1C`, the “viability (% of DMSO)” value is 97.3%.

With `OC[C@H]1O[C@@H](OCCc2ccc(O)cc2)[C@H](O)[C@@H](O)[C@H]1O`, the “viability (% of DMSO)” value was 110%.

As to `OC[C@H]1O[C@@H](O[C@H]2[C@@H](O)[C@@](O)(CO)O[C@@H]2CO)[C@H](O)[C@@H](O)[C@@H]1O`, the “viability (% of DMSO)” value was 78.7%.

For the compound `CC(C)n1c(C=C[C@H](O)C[C@H](O)CC(=O)O)c(-c2ccc(F)cc2)c2ccccc21`, the Potency is 7.43 µM (active).

Take `C[C@@H](N)c1ccc(C(=O)Nc2ccnc3[nH]ccc23)cc1`: the Potency was 13.2 µM (active).

For the compound `CCCCC(C)(C)[C@H](O)C=C[C@H]1[C@H](O)CC(=O)[C@H]1CC=CCCCC(=O)O`, the “viability (% of DMSO)” value is 110%.

Regarding `N#CC(c1ccnc(NCCc2cccnc2)n1)c1nc2ccccc2s1` (stereo not given), the Potency is 5.9 µM (active).

As for `Cc1ccc(C(=O)N(CCCN)[C@@H](c2nc3cc(Cl)ccc3c(=O)n2Cc2ccccc2)C(C)C)cc1`, the “viability (% of DMSO)” value is 18.7%.

Turning to `CC1C(=O)OC2C(O)C34C5CC(C(C)(C)C)C36C(OC(=O)C6O)OC4(C(=O)O5)C12O` (stereo not given), the “viability (% of DMSO)” value is 98.7%.

As for `CN1c2ccccc2C(=O)N2CCc3c([nH]c4ccccc34)C21` (stereo not given), the “viability (% of DMSO)” value is 123%.

Regarding `OC(c1cc(C(F)(F)F)nc2c(C(F)(F)F)cccc12)C1CCCCN1` (stereo not given), the Potency is 16.6 µM (active).

In the case of `Cc1cccc(Nc2nc(N[C@@H]3CCCC[C@H]3N)ncc2C(N)=O)c1`, the Potency was 5.9 µM (active).

In the case of `CO[C@H]1/C=C\O[C@@]2(C)Oc3c(C)c(O)c4c(O)c(c5c(nc6cc(C)ccn65)c4c3C2=O)NC(=O)C(C)=CC=C[C@H](C)[C@H](O)[C@@H](C)[C@@H](O)[C@@H](C)[C@H](OC(C)=O)[C@H]1C`, the Potency was 18.7 µM (active).

As to `COC(=O)N1CCN(Cc2cccc(NC(=O)Nc3ccc(C)nc3)c2F)CC1`, the “viability (% of DMSO)” value was 92.6%.

`CCC=CC[C@H]1C(=O)CC[C@@H]1CC(=O)OC`: the “viability (% of DMSO)” value was 117%.

`CCC(C)SSc1ncc[nH]1` (stereo not given): the Potency was 5.9 µM (active).

On to `OC1CCC(Nc2ncc3nc(Nc4c(F)cc(F)cc4F)n([C@@H]4CCOC4)c3n2)CC1` (stereo not given in full), for which the Potency is 16.6 µM (active).

As to `CN(C)CCN(C)C(=O)c1ccc(NC(=O)Nc2ccc(-c3nc(N4CCOCC4)c4ccn(CC(F)(F)F)c4n3)cc2)cc1`, the Potency was 0.001 µM (active).

On to `CN[C@@H]1[C@@H](O)[C@@H](O[C@@H]2[C@@H](O)[C@H](O[C@H]3O[C@H](CN)[C@@H](O)[C@H](O)[C@@H]3O)[C@@H](N)C[C@@H]2NC(=O)[C@@H](O)CN)OC[C@]1(C)O`, for which the “viability (% of DMSO)” value is 117%.

For the compound `NC(=O)c1ncn([C@@H]2O[C@H](CO)[C@@H](O)[C@@H]2O)n1`, the “viability (% of DMSO)” value is 100%.

Take `CC[C@H](C)C(=O)O[C@H]1C[C@H](O)C=C2C=C[C@H](C)[C@H](CC[C@@H](O)C[C@@H](O)CC(=O)O)[C@H]21`: the “viability (% of DMSO)” value is 77%.

Take `Fc1ccc(C(c2ccc(F)cc2)N2CCN(CC=Cc3ccccc3)CC2)cc1`: the “viability (% of DMSO)” value was 102%.

As for `C#CCN(C)CC1=Cc2ccccc2Oc2ccccc21`, the “viability (% of DMSO)” value was 93.4%.

For `Cc1ccc(S(=O)(=O)Nc2nc3ccccc3nc2Nc2ccc3nsnc3c2)cc1`, the Potency is 0.182 µM (active).

The record behind these values is PubChem BioAssay (NCATS).
